An excerpt weighted towards active compounds, which were near 1.5% of everything screened.
Glyco luc inh: increase of ERlucT glycosylation luciferase signal, primary screen, N-linked glycosylation inhibitor project, D54 ERlucT cells, luminescence, set 2. reporter increase, % at 12.5 µM. D54 ERlucT glycosylation luciferase reporter, 24 h; percent of 100 nM tunicamycin response. 360,000 tested, 0.23% active;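 active means mean luciferase reporter signal, scaled so untreated is 0 and the glycosylation-blocking control 100, at or above a set limit in every replicate; inconclusive means mean reaches the limit but not every replicate does; inactive means mean below the limit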;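 further: luciferase carries N-glycosylation sites so blocking glycosylation raises the light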
RAD54 inh: inhibitors of human RAD54 branch migration, primary screen, biochemical, fluorescence, single point; DNA repair and recombination protein RAD54-like (Homo sapiens), Q92698; RAD54 Holliday junction branch migration, FAM/BHQ fluorescence; inhibition, % at 10.4 µM; 360,000 tested, 0.14% active; AID 602329, 2012;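 active means mean normalized replicate activity at least 40 and at least half of replicates scoring 40 or more; inconclusive means only one of the two criteria met; inactive means mean below 40 and under half of replicates reaching 40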;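 further: inhibitors cause a drop in the FAM fluorescence signal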
Target sequence (Q92698 whole entry, looked up): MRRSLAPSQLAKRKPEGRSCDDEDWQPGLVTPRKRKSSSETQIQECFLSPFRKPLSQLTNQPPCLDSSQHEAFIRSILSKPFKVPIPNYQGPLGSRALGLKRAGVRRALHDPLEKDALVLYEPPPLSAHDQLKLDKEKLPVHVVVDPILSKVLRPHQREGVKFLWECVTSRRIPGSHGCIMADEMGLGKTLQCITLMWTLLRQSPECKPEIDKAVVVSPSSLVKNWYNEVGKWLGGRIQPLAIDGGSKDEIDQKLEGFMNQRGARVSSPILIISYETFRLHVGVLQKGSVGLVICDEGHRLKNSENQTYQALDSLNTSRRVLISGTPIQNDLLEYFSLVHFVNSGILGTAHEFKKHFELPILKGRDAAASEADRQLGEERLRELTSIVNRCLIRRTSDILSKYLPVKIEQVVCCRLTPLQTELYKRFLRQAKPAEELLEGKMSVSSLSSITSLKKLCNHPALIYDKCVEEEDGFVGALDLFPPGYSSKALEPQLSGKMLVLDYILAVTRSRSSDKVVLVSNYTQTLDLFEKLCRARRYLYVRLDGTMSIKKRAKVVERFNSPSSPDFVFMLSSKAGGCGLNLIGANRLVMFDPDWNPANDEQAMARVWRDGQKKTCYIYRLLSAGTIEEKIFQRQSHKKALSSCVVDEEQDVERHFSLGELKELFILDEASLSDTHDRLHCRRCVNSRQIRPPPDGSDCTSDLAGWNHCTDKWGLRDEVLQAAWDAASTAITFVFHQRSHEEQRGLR
PvdQ inh: P. aeruginosa PvdQ acylase inhibitors, primary screen, biochemical, fluorescence, plate reader and imaging, single point | PvdQ acylase [Pseudomonas aeruginosa LESB58] | purified PvdQ acylase | inhibition, % at 10 µM | 340,000 tested, 0.063% active | AID 488965, 2010; in the data active means inhibition above about 30%, passing the limit was not always enough; inconclusive means no clear call, values can overlap the other calls
dFosB act-1: activators of delta FosB homodimer, primary screen, biochemical, fluorescence polarization, TAMRA-CDK5 oligo, single point. purified delta FosB; percent of positive-control signal above neutral wells. AID 493131, 2011. Protein FosB (Mus musculus), P13346. 340,000 tested, 0.99% active. activation, % at 25 µM;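 active means mean activation above about 17%, with every replicate also reaching it, limit read from the data, passing the limit was not always enough; inconclusive means only one of the two conditions met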
F508del corr: F508del CFTR correction, initial screen, CFBE line, single point | CFBE cells, YFP halide quenching; stimulated with forskolin plus potentiator P3; % fluorescence drop versus neutral controls | activity (quench increase), % at 7.58 µM | 350,000 tested, 0.36% active;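 active means mean added fluorescence quench of at least 8% versus neutral control, with both replicates also reaching 8%; inconclusive means only one of the mean or replicate conditions met; inactive means mean below 8% and not both replicates reaching 8%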;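 further: cells transiently co-express mutant CFTR-F508del with the halide-sensitive YFP; corrector assay measuring rescue of mutant channel to the surface after 24 h compound exposure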
RAD52 inh: RAD52 DNA annealing inhibitors, primary screen, biochemical, FRET, single point, set 2 | DNA repair protein RAD52 homolog (Homo sapiens), P43351 | recombinant RAD52 DNA annealing, FRET fluorescence | inhibition, % at 18.7 µM | 360,000 tested, 0.46% active;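 active means every replicate showing at least 50% inhibition; inconclusive means mean inhibition at least 50% but not in every replicate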
dFosB act-2: activators of mouse delta FosB DNA binding, confirmation, biochemical, fluorescence polarization, TAMRA-CDK5 oligo, cherry-picked samples; shares compounds with dFosB act-1; purified delta FosB; normalised: neutral wells 0, positive control 100; activation, % at 24.9 µM; 2,400 tested, under 10 active; AID 588690, 2011;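 active means highest replicate activation at or above 34% and every replicate reaching that threshold; inconclusive means meets only one of the two criteria; inactive means meets neither criterion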;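 further: higher polarization means more probe DNA bound by delta FosB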
Each line names hits and unclear results; the compound was inactive in the other large screens (follow-up assays come after a bar, where shown).

Nc1ccc(S(=O)(=O)Nc2nccc(/C=C/c3ccc(Cl)cc3Cl)n2)cc1	dFosB act-1 40 | dFosB act-2 inactive
CCOC(=O)Nc1cccc(OCC(=O)Nc2ccc3c(c2)CCC3)c1	dFosB act-1 23 | dFosB act-2 inactive
COc1cc(-c2ccc3c(=O)c4ccccc4n(C)c3c2)cc(OC)c1OC	dFosB act-1 35 | dFosB act-2 inactive
CN1/C(=C\C(=O)COC(=O)CNC(=O)c2ccc3ccccc3c2)C(C)(C)c2ccccc21	dFosB act-1 34 | dFosB act-2 inactive
O=C(c1ccccc1)N1CC[C@@H]2[C@@H](CO)Nc3ccc(C#Cc4cccc(F)c4)cc3[C@@H]21	none (no result: Glyco luc inh, PvdQ inh, dFosB act-1, RAD52 inh)
CC(C)(C)C(=O)N1CCN(CCN2C(=O)c3cccc4cccc(c34)C2=O)CC1	none
CCN(CC)CCOc1ncnc2c1oc1ccccc12	none (no result: F508del corr, RAD52 inh)
Cc1cc(-c2nc3ncccc3o2)ccc1NC(=O)c1ccc([N+](=O)[O-])o1	none
O=C(C[C@H]1C/C=C\C[C@@H](Cc2ccc(F)cc2)C(=O)O[C@@H](c2ccccc2)CNC1=O)N[C@@H](CO)Cc1ccccc1	dFosB act-1 49 | dFosB act-2 inactive
CC(=O)NCc1ccc(S(=O)(=O)N2CCN(S(=O)(=O)c3ccc4ccccc4c3)CC2)cc1	dFosB act-1 49 | dFosB act-2 inactive
O=c1[nH]c(CSc2nc3ccccc3s2)nc2ccccc12	none
CC(C)C(=O)Nc1ccc(C(=O)N/N=C/c2cc(Br)cc(Br)c2O)cc1	none (no result: RAD54 inh)
CCC(=O)NNC(=O)CCC(=O)Nc1ccccc1	none (no result: Glyco luc inh, RAD54 inh, PvdQ inh, dFosB act-1)
CSc1nc2sc(-c3ccccc3)cc2c(=O)n1N	dFosB act-1 65 (no result: F508del corr, RAD52 inh) | dFosB act-2 inactive
c1ccc(Nc2nc(NCC3CCCO3)c3ccccc3n2)cc1 (stereo unspecified)	none
COc1ccc2c3c(n(C)c2c1)[C@@H](CO)N(C(=O)C1CCCC1)CC31CCN(C)CC1	none (no result: Glyco luc inh, RAD54 inh, PvdQ inh, dFosB act-1)
COc1ccc(/C=C2\SC(=O)N(CC(=O)Nc3ccc(O)cc3)C2=O)cc1OC	dFosB act-1 25 | dFosB act-2 inactive
COc1ccc(C(=O)NNC(=O)C(NC(=O)c2ccccc2NC(=O)c2ccco2)C(C)C)cc1 (stereo unspecified)	dFosB act-1 32 (no result: RAD54 inh) | dFosB act-2 inactive
O=C(CN1C(=O)S/C(=C\c2ccc(Cl)cc2)C1=O)NNC(=O)c1ccccc1O	dFosB act-1 26 (no result: RAD54 inh, F508del corr, RAD52 inh) | dFosB act-2 inactive
Cc1ccc(SCc2c(C(=O)N/N=C/c3ccc4c(c3)OCO4)nnn2-c2nonc2N)cc1	dFosB act-1 52 | dFosB act-2 inactive
Nc1nonc1-n1nnc(C(=O)N/N=C/c2ccccc2Cl)c1-c1ccc2c(c1)OCO2	dFosB act-1 25 | dFosB act-2 inactive
C[C@@H]1CCCCO[C@@H](CN(C)Cc2ccccc2)[C@@H](C)CN([C@@H](C)CO)C(=O)c2cc(NC(=O)Nc3ccccc3)ccc2O1	none (no result: Glyco luc inh, PvdQ inh, dFosB act-1)
COc1ccc(-c2cc3c(=O)n(CC(=O)Nc4cccc(Cl)c4)ncn3n2)cc1	dFosB act-1 42 (no result: RAD54 inh) | dFosB act-2 inactive
Cc1ccc(SCc2c(C(=O)N/N=C/c3ccccc3)nnn2-c2nonc2N)cc1	dFosB act-1 25 (no result: RAD54 inh) | dFosB act-2 inactive
Cc1ccccc1NC(=S)c1nc2ccccc2[nH]1	none (no result: F508del corr)
COc1ccc2c3c(n(C)c2c1)[C@@H](CO)N(Cc1ccc(F)cc1)CC31CCN(CC2CC2)CC1	none (no result: Glyco luc inh, RAD54 inh, PvdQ inh, dFosB act-1)
CCN1CC(=O)N2[C@H](C1)[C@H](c1ccc(-c3ccccc3F)cc1)[C@@H]2CO	none (no result: Glyco luc inh, RAD54 inh, PvdQ inh, dFosB act-1)
O=C(c1ccc(F)cc1)N1[C@@H](CO)[C@@H]2c3ccccc3NC[C@@H]21	none (no result: Glyco luc inh, PvdQ inh, dFosB act-1)
CCC(C)c1ccccc1NC(=O)COC(=O)c1ccc(N2CCCC2)c([N+](=O)[O-])c1 (stereo unspecified)	none (no result: RAD54 inh, F508del corr)
C/C(=N\NC(=O)c1nnn(-c2nonc2N)c1-c1ccc2c(c1)OCO2)c1ccc(C)cc1	dFosB act-1 32 | dFosB act-2 inactive
COc1ccccc1O	none
O=C(CN1CCN(CCN2C(=O)c3cccc4cccc(c34)C2=O)CC1)c1ccc(F)cc1	dFosB act-1 33 (no result: RAD54 inh, F508del corr, RAD52 inh) | dFosB act-2 inactive
CN1/C(=C\C=N\NC(=O)c2ccccc2Br)C(C)(C)c2ccccc21	none (no result: RAD52 inh)
CCC(C)C(NC(=O)c1ccccc1NC(=O)c1ccco1)C(=O)NC1CCCCC1 (stereo unspecified)	dFosB act-1 31 (no result: F508del corr, RAD52 inh) | dFosB act-2 inactive
CN1C(=O)c2cc(NC(=O)c3ccccc3Cl)ccc2OC[C@@H]2O[C@H](CC(=O)O)CC[C@@H]21	none (no result: Glyco luc inh, PvdQ inh, dFosB act-1)
CCOc1cc2[nH]c(=O)n(CCc3ccc(OC)c(OC)c3)c(=O)c2cc1OCC	dFosB act-1 25 (no result: F508del corr, RAD52 inh) | dFosB act-2 inactive
O=C(C1CCC1)N1CC2(C1)[C@H](c1ccccc1)[C@@H](CO)N2Cc1ccccc1F	none (no result: Glyco luc inh, RAD54 inh, PvdQ inh, dFosB act-1)
O=C(C[C@@H]1CC[C@H]2[C@@H](COC[C@@H](O)CN2Cc2cc(F)cc(F)c2)O1)NCc1cccc(F)c1	none (no result: Glyco luc inh, PvdQ inh, dFosB act-1)
COC(=O)c1ccc(NC(=O)CN2C(=O)NC3(CCC(C)CC3)C2=O)cc1 (stereo unspecified)	dFosB act-1 18 | dFosB act-2 inactive
CCC(NC(=O)c1ccccc1NC(=O)c1ccco1)C(=O)NNC(=O)c1ccc(OC)cc1 (stereo unspecified)	dFosB act-1 32 (no result: RAD54 inh) | dFosB act-2 inactive
O=C(CSc1nc2ccc(Cl)cc2[nH]1)c1c[nH]c2ccccc12	none
O=C(CN1C(=O)S/C(=C\c2ccc(Cl)cc2)C1=O)NC1C=CS(=O)(=O)C1 (stereo unspecified)	dFosB act-1 20 | dFosB act-2 inactive
CCOC(=O)c1ccc(NC(=O)CN2C(=O)NC3(CCC(C)CC3)C2=O)cc1 (stereo unspecified)	dFosB act-1 inconclusive
O=C(NC1CCC(CC2CCC(NC(=O)C(Cl)Cl)CC2)CC1)C(Cl)Cl (stereo unspecified)	dFosB act-1 59 | dFosB act-2 inactive
CCCNC(=O)CSc1nc(-c2cccs2)cc(C(F)(F)F)n1	none (no result: F508del corr, RAD52 inh)
Clc1ccc(-c2ccnc(Oc3cc(Cl)ccc3Cl)n2)cc1	dFosB act-1 19 (no result: RAD54 inh, F508del corr, RAD52 inh) | dFosB act-2 inactive
Cc1ccc(-c2c(C(=O)N/N=C/c3ccc4c(c3)OCO4)nnn2-c2nonc2N)cc1	dFosB act-1 45 | dFosB act-2 inactive
CCN(CC)CCn1c(SCC(=O)Nc2cccc(OC)c2)nc2c(sc3ccccc32)c1=O	dFosB act-1 inconclusive (no result: RAD54 inh)
CC(/C=N/NC(=O)c1ccc(Cn2cc([N+](=O)[O-])cn2)o1)=C\c1ccccc1	dFosB act-1 28 | dFosB act-2 inactive
C/C(=N\NC(=O)c1nnn(-c2nonc2N)c1-c1ccc2c(c1)OCO2)c1ccc(F)cc1	none
